Reference: PubChem BioAssay AID1159580 (chemical genetic matrix, 2015)
Screen size: about 5,500 compounds; about 2,000 (36%) were called active. About 18% were inconclusive and are not listed. Rule as the data show it: active = normalized growth mostly below about 0.91 (no sharp cut-off); inconclusive = no clear call, values can overlap the other calls; inactive = mostly above about 0.92. This is one part of the list.

Experiment: chemical genetic growth profiling, strain panel (AID 1159580);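 also: tested at 20 µM; growth read once vehicle control cultures reached saturation at 30 °C; 1 = growth at the plate median or of vehicle wells; lower values mean less growth of the strain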
Details: growth OD

Measured: normalized growth

CCOCN(C(=O)CCl)c1c(C)cccc1CC
inactive: S. cerevisiae deletion strains, locus YJR043C, strain POL32, hits give low values 0.983 | S. cerevisiae deletion strains, locus YJR075W, strain HOC1, hits give low values 0.993 | S. cerevisiae deletion strains, locus YKL009W, strain mrt4, hits give low values 0.989 | S. cerevisiae deletion strains, locus YKL068W, hits give low values 0.973 | S. cerevisiae deletion strains, locus YKL085W, strain MDH1 (second series), hits give low values 0.991 | S. cerevisiae deletion strains, locus YKL085W, strain MDH1, hits give low values 0.991 | S. cerevisiae deletion strains, locus YKL160W, strain elf1, hits give low values 0.995 | S. cerevisiae deletion strains, locus YKL190W, strain CNB1, hits give low values 0.983 | S. cerevisiae deletion strains, locus YKR001C, strain vps1, hits give low values 0.986 | S. cerevisiae deletion strains, locus YKR026C, strain gcn3, hits give low values 0.985 | S. cerevisiae deletion strains, locus YKR091W, strain srl3, hits give low values 0.988 | S. cerevisiae deletion strains, locus YLL001W, strain dnm1, hits give low values 0.989 | S. cerevisiae deletion strains, locus YLL026W, hits give low values 0.991 | S. cerevisiae deletion strains, locus YLL041C, strain sdh2, hits give low values 0.988 | S. cerevisiae deletion strains, locus YLR027C, strain aat2, hits give low values 0.976 | S. cerevisiae deletion strains, locus YLR039C, strain RIC1, hits give low values 0.994 | S. cerevisiae deletion strains, locus YLR058C, strain SHM2, hits give low values 0.986 | S. cerevisiae deletion strains, locus YLR102C, strain apc9, hits give low values 0.974 | S. cerevisiae deletion strains, locus YLR221C, strain rsa3, hits give low values 0.981 | S. cerevisiae deletion strains, locus YLR258W, strain gsy2, hits give low values 1.02 | S. cerevisiae deletion strains, locus YLR262C, strain YPT6 (second series), hits give low values 0.969 | S. cerevisiae deletion strains, locus YLR262C, strain YPT6, hits give low values 1.01 | S. cerevisiae deletion strains, locus YLR268W, strain sec22, hits give low values 0.979 | S. cerevisiae deletion strains, locus YLR320W, strain mms22, hits give low values 0.986 | S. cerevisiae deletion strains, locus YLR330W, strain CHS5, hits give low values 0.977 | S. cerevisiae deletion strains, locus YLR342W, strain FKS1 (second series), hits give low values 0.98 | S. cerevisiae deletion strains, locus YLR342W, strain FKS1, hits give low values 0.978 | S. cerevisiae deletion strains, locus YLR357W, strain rsc2, hits give low values 0.961 | S. cerevisiae deletion strains, locus YLR370C, strain arc18, hits give low values 0.995 | S. cerevisiae deletion strains, locus YLR371W, strain rom2, hits give low values 0.963 | S. cerevisiae deletion strains, locus YLR384C, strain iki3, hits give low values 0.98 | S. cerevisiae deletion strains, locus YLR418C, strain cdc73, hits give low values 1.03 | S. cerevisiae deletion strains, locus YML016C, strain PPZ1, hits give low values 0.992 | S. cerevisiae deletion strains, locus YML032C, strain rad52, hits give low values 0.969 | S. cerevisiae deletion strains, locus YML120C, strain ndi1, hits give low values 0.99 | S. cerevisiae deletion strains, locus YML124C, strain tub3, hits give low values 0.972 | S. cerevisiae deletion strains, locus YMR058W, strain fet3, hits give low values 0.988 | S. cerevisiae deletion strains, locus YMR078C, strain ctf18, hits give low values 0.959 | S. cerevisiae deletion strains, locus YMR125W, strain sto1, hits give low values 0.988 | S. cerevisiae deletion strains, locus YMR129W, hits give low values 0.982 | S. cerevisiae deletion strains, locus YMR205C, strain PFK2, hits give low values 0.996 | S. cerevisiae deletion strains, locus YMR223W, strain ubp8, hits give low values 0.984 | S. cerevisiae deletion strains, locus YMR231W, strain pep5, hits give low values 0.981 | S. cerevisiae deletion strains, locus YMR263W, strain SAP30, hits give low values 0.983 | S. cerevisiae deletion strains, locus YMR307W, strain GAS1, hits give low values 1 | S. cerevisiae deletion strains, locus YNL067W, strain RPL9B, hits give low values 0.995 | S. cerevisiae deletion strains, locus YNL071W, strain lat1, hits give low values 0.989 | S. cerevisiae deletion strains, locus YNL128W, strain TEP1, hits give low values 0.978 | S. cerevisiae deletion strains, locus YNL153C, strain GIM3, hits give low values 1 | S. cerevisiae deletion strains, locus YNL209W, strain ssb2, hits give low values 0.998 | S. cerevisiae deletion strains, locus YNL233W, strain BNI4, hits give low values 0.996 | S. cerevisiae deletion strains, locus YNL248C, strain rpa49, hits give low values 0.984 | S. cerevisiae deletion strains, locus YNL250W, strain rad50, hits give low values 0.977 | S. cerevisiae deletion strains, locus YNL271C, strain bni1, hits give low values 0.994 | S. cerevisiae deletion strains, locus YNL298W, strain CLA4, hits give low values 0.968 | S. cerevisiae deletion strains, locus YNL307C, strain MCK1, hits give low values 0.982 | S. cerevisiae deletion strains, locus YNL322C, strain KRE1 (second series), hits give low values 0.98 | S. cerevisiae deletion strains, locus YNL322C, strain KRE1, hits give low values 0.982 | S. cerevisiae deletion strains, locus YNR049C, strain mso1, hits give low values 0.986 | S. cerevisiae deletion strains, locus YNR052C, strain pop2, hits give low values 0.957 | S. cerevisiae deletion strains, locus YOL006C, strain TOP1, hits give low values 1.02 | S. cerevisiae deletion strains, locus YOL012C, strain htz1 0.911 | S. cerevisiae deletion strains, locus YOL147C, strain pex11, hits give low values 0.981 | S. cerevisiae deletion strains, locus YOR001W, strain rrp6, hits give low values 0.969 | S. cerevisiae deletion strains, locus YOR061W, strain CKA2, hits give low values 0.999 | S. cerevisiae deletion strains, locus YOR069W, strain VPS5, hits give low values 0.987 | S. cerevisiae deletion strains, locus YOR070C, strain gyp1, hits give low values 0.98 | S. cerevisiae deletion strains, locus YOR080W, strain dia2, hits give low values 0.975 | S. cerevisiae deletion strains, locus YOR083W, strain WHI5, hits give low values 1 | S. cerevisiae deletion strains, locus YOR106W, strain vam3, hits give low values 1 | S. cerevisiae deletion strains, locus YOR136W, strain idh2, hits give low values 0.98 | S. cerevisiae deletion strains, locus YOR144C, strain elg1, hits give low values 0.961 | S. cerevisiae deletion strains, locus YOR184W, strain ser1, hits give low values 0.986 | S. cerevisiae deletion strains, locus YOR265W, strain rbl2, hits give low values 1 | S. cerevisiae deletion strains, locus YOR270C, strain vph1, hits give low values 1.01 | S. cerevisiae deletion strains, locus YOR290C, strain snf2, hits give low values 1 | S. cerevisiae deletion strains, locus YOR316C, strain cot1, hits give low values 0.978 | S. cerevisiae deletion strains, locus YPL051W, strain arl3, hits give low values 0.99 | S. cerevisiae deletion strains, locus YPL055C, strain LGE1, hits give low values 1 | S. cerevisiae deletion strains, locus YPL078C, strain atp4, hits give low values 0.985 | S. cerevisiae deletion strains, locus YPL106C, strain sse1, hits give low values 1.01 | S. cerevisiae deletion strains, locus YPL240C, strain hsp82, hits give low values 0.995 | S. cerevisiae deletion strains, locus YPL241C, strain CIN2, hits give low values 0.99 | S. cerevisiae deletion strains, locus YPR119W, strain clb2, hits give low values 0.964 | S. cerevisiae deletion strains, locus YPR141C, strain kar3, hits give low values 0.987 | S. cerevisiae deletion strains, locus YPR163C, strain tif3, hits give low values 0.958 | S. cerevisiae deletion strains, locus YPR167C, strain met16, hits give low values 0.987 | S. cerevisiae deletion strains, strain wtn01, hits give low values 0.967 | S. cerevisiae strains, strain wild type, hits give low values 0.993
